HP1b binding inh: HTS for Inhibitors of HP1-beta Chromodomain Interactions with Methylated Histone Tails | hit rate 0.56% among 390,000 | Potency, µM (highest dose often 114 µM), without a hit: at the top dose activity change, negative = inhibition, hits mostly inhibitors | AlphaScreen HP1-beta / biotin-H3K9me3 peptide binding | Chromobox protein homolog 1 (Homo sapiens), P83916; note: potency is the fitted concentration of half-maximal effect; nearly all actives have a fitted effect of over 70% in size
Target sequence (P83916 whole entry, looked up): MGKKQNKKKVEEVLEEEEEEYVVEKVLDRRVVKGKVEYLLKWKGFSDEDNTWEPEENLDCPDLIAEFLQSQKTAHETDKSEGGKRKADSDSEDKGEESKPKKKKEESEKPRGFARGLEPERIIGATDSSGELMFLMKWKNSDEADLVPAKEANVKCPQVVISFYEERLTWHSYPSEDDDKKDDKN
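HP1-beta protein (50 nM final) preincubated 30 min at room temperature with biotinylated H3(1-18)K9me3 peptide (50 nM) in PBS pH 7.4, 0.01% Tween-20, then compound added for 30 min. AlphaScreen streptavidin donor/nickel chelate acceptor beads (10 ug/mL final), 30 min dark, luminescence read.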
JMJD2A Tudor: qHTS Assay for Inhibitors of JMJD2A-Tudor Domain | AlphaScreen JMJD2A-Tudor / H3K4me3 peptide binding | Potency, µM (top dose mostly 114 µM), for the others: at the top dose activity change, negative = inhibition, usual class: inhibitors | hit rate 4.4% among 390,000 | AID 504339, 2011; note: potency is the fitted concentration of half-maximal effect; % is set by controls: 0 for no effect and ±100 for the full control effect; nearly all actives have a fitted effect of over 50% in size
L3MBTL1 block: qHTS Assay for the Inhibitors of L3MBTL1 | Lethal(3)malignant brain tumor-like protein 1 (Homo sapiens), Q9Y468 | AlphaScreen L3MBTL1–H3K9me1 peptide binding | Potency, µM (series often up to 57.1 µM), inactives show at the highest dose activity, negative = inhibition, usual class: inhibitors | hit rate 0.66% among 230,000 | AID 485360, 2010; note: potency is the fitted concentration of half-maximal effect; % is set by controls: 0 for no effect and ±100 for the full control effect; nearly all actives have a fitted effect of over 60% in size
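L3MBTL1 (50 nM) pre-complexed 30 min with biotinylated H3(1-15)K9me1 peptide (75 nM), then compounds added for 30 min at room temperature; AlphaScreen streptavidin donor/nickel chelate acceptor beads (10 ug/mL final) read after 30 min dark incubation.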
G9a block: qHTS Assay for Inhibitors of Histone Lysine Methyltransferase G9a. Histone-lysine N-methyltransferase EHMT2 (Homo sapiens), Q96KQ7. G9a H3K9 monomethylation, AlphaScreen, 2 h. Potency, µM (highest dose often 102 µM), for inactives: at the top dose activity, negative = inhibition, usual class: inhibitors. hit rate 8.8% among 350,000; note: potency is the fitted concentration of half-maximal effect; % is set by controls: 0 for no effect and ±100 for the full control effect; nearly all actives have a fitted effect of over 75% in size
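AlphaScreen read-out: biotin-H3K9 peptide (500 nM) methylation by 20 nM enzyme with 20 uM SAM, 2 h at room temperature after 15 min compound preincubation; anti-monomethyl H3K9 antibody plus donor/acceptor beads, 10 min dark.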
PI5P4Ka inh: qHTS for Inhibitors of phosphatidylinositol 5-phosphate 4-kinase (PI5P4K); Phosphatidylinositol 5-phosphate 4-kinase type-2 alpha (Homo sapiens), P48426; PI5P4Kalpha enzyme, ADP-Glo luminescence, 60 min; hits give low values; max response, %; hit rate 1.2% among 330,000; AID 652105, 2013; active = max response of -50% or lower; inconclusive = between -30% and -50%; inactive = -30% or higher; note: value at the top dose of about 77 µM; % is set by controls: 0 for no effect and ±100 for the full control effect
Target sequence (P48426 whole entry, looked up): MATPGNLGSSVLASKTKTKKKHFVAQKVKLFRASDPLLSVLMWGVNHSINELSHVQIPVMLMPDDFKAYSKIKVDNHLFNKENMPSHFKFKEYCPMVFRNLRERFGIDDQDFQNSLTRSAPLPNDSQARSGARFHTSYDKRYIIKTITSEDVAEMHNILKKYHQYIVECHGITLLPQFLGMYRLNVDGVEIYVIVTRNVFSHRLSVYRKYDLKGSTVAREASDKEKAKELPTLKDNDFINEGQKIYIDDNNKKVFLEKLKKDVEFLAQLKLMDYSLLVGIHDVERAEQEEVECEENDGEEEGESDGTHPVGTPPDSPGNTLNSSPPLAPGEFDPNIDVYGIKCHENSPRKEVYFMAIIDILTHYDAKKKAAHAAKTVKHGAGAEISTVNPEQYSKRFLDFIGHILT
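Compounds were pin-transferred onto PI5P4Kalpha and substrate in HEPES pH 7.4 buffer with EGTA, CHAPS and 5% DMSO. ATP (5 microM final) started the reaction, which ran 60 minutes at room temperature before ADP-Glo detection.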
BAZ2B inh: qHTS Assay for Inhibitors of BAZ2B; hit rate 4.4% among 360,000; AID 504333, 2011; AlphaScreen BAZ2B-H3K14Ac peptide displacement; Potency, µM (series often up to 114 µM), for inactives: at the highest dose activity change, negative = inhibition, hits mostly inhibitors; note: potency is the fitted concentration of half-maximal effect; % is set by controls: 0 for no effect and ±100 for the full control effect; nearly all actives have a fitted effect of over 60% in size
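Protein-peptide AlphaScreen: BAZ2B 50 nM, b-H3K14Ac 50 nM, 1x PBS pH 7.4 + 0.01% Tween-20. Preincubation 30 min RT; cpd 30 min RT (top 110 uM); beads 20 min RT, light-protected.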
ADP-Glo interf: qHTS for Inhibitors of PI5P4K: ADP-Glo counter assay; ADP-Glo detection counter-screen, luciferase luminescence, no enzyme; 1,100 tested, under 10 active; Potency, µM (titrated, usually from 76.9 µM), for the others: at the highest dose activity change, negative = inhibition, hits mostly inhibitors; shares compounds with PI5P4Ka inh
The depositor's hits bear a star; ? = inconclusive; . = not tested or not shown; [ ] = remark or other dose. Compounds with a hit are over-represented: about 11% of the library has one in this group of screens. Unless noted, calls come from the whole dose curve; as a rule, active = well fitted curve in the direction sought with a large enough effect; inconclusive = small, poorly fitted or top-dose-only effect, or another doubt; inactive = no such curve, though single readings can be large; an effect the other way counts as inactive or inconclusive.

SMILES | HP1b binding inh | JMJD2A Tudor | L3MBTL1 block | G9a block | PI5P4Ka inh | BAZ2B inh | ADP-Glo interf
Cc1cccc2sc(N(CCCN(C)C)C(=O)COc3ccccc3)nc12 | 29% | ? | . | ? | . | -15% | .
CCOc1ccc(NC(=O)CN(C)S(=O)(=O)c2ccc3c(c2)c(=O)n(C)c(=O)n3C)cc1 | 24% | -14% | . | 5%[59 µM] | . | -4% | .
Cc1ccccc1NCC(=O)N=Nc1c(O)[nH]c2ccc([N+](=O)[O-])cc12 | 43% | -21% | 4% | ? | -15 | -6% | .
CCC(=O)OC1(C)C(=O)C2=COC(c3ccc(OC)cc3)=CC2=C(Br)C1=O (centres undefined) | -8% | ? | . | 15%[12.7 µM] | -72* | ? | -6%
Cc1cccn2c(=O)c(C(=O)N3CCN(c4ccccc4)CC3)cnc12 | 8% | -1% | . | 1%[59 µM] | . | 1% | .
NC(=O)[C@@H]1CCCCNc2c(F)cc([N+](=O)[O-])cc2C(=O)N[C@@H](CC(=O)O)C(=O)N[C@@H](CCC(=O)O)C(=O)N1 | 32% | ? | -15% | ? | -6 | -11% | .
COCc1c(C(=O)N2CCc3ccccc32)oc2ccccc12 | ? | -17% | . | 44% | -77* | 36% | 0%
CC1CN(C(=S)NC(=O)c2ccco2)CC(C)O1 (centres undefined) | 22% | ? | 7% | ? | 5 | 5% | .
CC[C@H](C)C1NC(=O)[C@H](CC(=O)O)NC(=O)c2cc([N+](=O)[O-])cc(I)c2NCCC(C(N)=O)NC1=O (some centres undefined) | 25% | -20% | -15% | ? | -8 | -32% | .
COc1ccc(-c2cc(=O)oc3cc(OC(=O)C4CCCCC4)c(Cl)cc23)cc1 | 64% | 17% | 39% | 55%[59 µM] | -55* | 36% | -5%
NC(=O)c1ccc(N=Nc2c(O)c3ccccc3[nH]c2=O)cc1 | . | . | -17% | ? | . | ? | .
CCCCOc1ccc(S(=O)(=O)NC(=O)C2(C)CCN2C(=O)CCc2ccccc2)cc1 (centres undefined) | . | . | . | . | -53* | . | -1%
Cc1cccc(C(=O)Nc2c(-c3ccc(F)cc3)nc3ccccn23)c1 | 25% | -20% | . | -11%[59 µM] | . | -5% | .
Cc1c(C(=O)N2CCCC2)oc2ccc(Br)cc12 | 35% | 11% | . | 7% | -61* | -38% | -5%
Cc1cccc(NC(=O)CSc2nc3[nH]c(=O)cc(O)c3s2)c1 | 13% | -13% | -2% | ? | -53* | 0% | 6%
COC(=O)c1cc(S(=O)(=O)N2CCN(c3cccc(C)c3)C(C)C2)cn1C (centres undefined) | 17% | -10% | . | -17%[59 µM] | . | -7% | .
NC(=O)COc1ccc(-c2noc(COc3ccc(Cl)cc3)n2)cc1 | 44% | -5% | . | -4%[59 µM] | . | 10%[57.1 µM] | .
O=C(O)c1ccc(-c2nc(-c3ccccc3Cl)cs2)cc1 | 19% | -10% | 9% | . | -65* | ? | 2%
O=C(c1ccc2c(c1)CCN2S(=O)(=O)c1ccc(Cl)cc1)N1CCN(c2ccccc2F)CC1 | -2% | -29% | . | -6%[59 µM] | . | -19% | .
O=C(CSc1nc2[nH]c(=O)cc(O)c2s1)Nc1ccc(Br)cc1 | 30% | -5% | -2% | 20%[12.7 µM] | -52* | 1% | -1%
CCOC(=O)C(Cc1c[nH]c2ccccc12)NC(=O)COc1ccc(Cl)c(C)c1 (centres undefined) | -5% | ? | . | -33%[59 µM] | . | -26% | .
Cc1ccc(-c2csc(NC(=O)c3ccccc3Cl)c2C(=O)O)cc1 | 19% | -21% | . | 4% | -55* | -13% | 4%
COc1ccc(CNC(=O)Cc2ccc(NC(=O)N3CCSc4ncccc43)cc2)cc1 | 39% | 6% | . | ? | . | -13% | .
O=C(NCc1ccccc1)C(c1ccc(-c2ccccc2)cc1)n1c(=O)c(-c2ccco2)nc2ccccc21 (centres undefined) | . | . | . | . | -73* | . | -7%
COC(=O)CSc1nnc(CNC(=O)c2cc(OC)cc(OC)c2)n1-c1ccc(F)cc1 | 9% | -9% | 2% | 26% | 4 | 0% | .
SMILES | HP1b binding inh | JMJD2A Tudor | L3MBTL1 block | G9a block | PI5P4Ka inh | BAZ2B inh | ADP-Glo interf
COc1ccc(/C=N/N2CCN(c3ccccc3)CC2)cc1Br | 18% | -8% | 0% | -7% | -3 | 4% | .
COc1ccccc1CC(=O)Nc1ccc(S(=O)(=O)N2CCCCC2)cc1 | -17% | -17% | . | ? | -27 | -2% | .
Fc1ccc(Nc2nc(NCc3ccco3)c3ccccc3n2)cc1 | -15% | 50µM* | -23% | . | . | ? | -2%
CCCNc1c(F)c(F)c2c(C)c3ccccc3nc2c1F | 80% | -6% | 14% | 2%[12.7 µM] | -66* | 26% | -14%
CNC(=O)c1cnc2sc(N3CCCCCC3)nn2c1=O | -11% | -8% | . | 17%[59 µM] | . | -16% | .
CCN(CC)C(=O)CC(c1cc(OC)c(OC)c(OC)c1)c1c(OC)cc(OC)c2c(-c3ccccc3)cc(=O)oc12 (centres undefined) | 0% | 56µM* | . | ? | -56* | 50µM* | 3%
Cc1ccc(C)c(S(=O)(=O)Nc2ccc3oc(C)c(C(=O)O)c3c2)c1 | 50µM* | 50µM* | . | 40µM* | -95* | 50µM* | -6%
Cc1ccc(Nc2c(-c3cccnc3)nc3ccc(Cl)cn23)cc1 | 42% | -8% | . | -1%[59 µM] | . | -11% | .
CC(=O)c1ccc(N2CCN(S(=O)(=O)c3c(C)nc4sc(C)cn4c3=O)CC2)cc1 | 22% | -7% | . | -3%[59 µM] | . | -9% | .
COc1cc(Cn2c3ccc(NC(=O)CCc4ccccc4)cc3c(=O)n2C)ccc1F | . | . | . | . | -64* | . | -2%
CCC(=O)Oc1ccc(C(=O)Nc2c[nH]c(=O)[nH]c2=O)cc1 | 23% | -6% | 5% | 22%[59 µM] | -53* | 7% | -6%
CC(=O)Nc1ccc(NC(=S)Nc2ccc(Br)cc2)cc1 | -17% | -27% | -6% | 6% | -75* | -13% | -3%
COC(=O)c1cc2oc(C)cc2n1CC(=O)N(C)c1ccccc1 | 4% | ? | -2% | ? | . | -2% | .

Source: PubChem BioAssay
